From PubChem BioAssay AID1117362 (Southern Research Institute, 2015)
In all, about 3,600 compounds went through this assay and about 100 (2.8%) were called active. These entries were drawn from the full list. Unmarked numbers belong to inactive results.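 Rule for the calls: active = inhibition above 30% at one or more concentrations, seen consistently on every test date; inconclusive = results that disagree between repeat test dates; inactive = the rest.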

Test: biotin-GST/anti-GST TR-FRET signal inhibitors, dose response, artefact control for Vif-APOBEC3G degradation inhibitor project, biochemical (AID 1117362);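 note: biotinylated GST protein used in place of GST-Vif 1-94 and biotin-A3G peptide; detects fluorescence quenchers or blockers of GST binding to anti-GST antibody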
Conditions: TR-FRET counter screen; series mostly up to 100 µM; inhibition: at the top concentration

SMILES | inhibition [%]
CCOC(=O)c1cc(NC(=O)N2CCCc3ccccc32)c(C)nc1C | -1.62
Cc1ccc(N2C(=O)/C(=C\c3ccco3)SC2=S)cc1 | -2.25
COc1ccc(NC(=S)NCCc2ccccc2OC)c(OC)c1 | -8.17
Cc1ccc(/C=C/C(=O)Nc2cccc(S(=O)(=O)N3CCOCC3)c2)o1 | 3.12
O=C(O)C1Nc2c(C(=O)N3CCOCC3)cccc2C2C=CCC12 (configuration not stated) | 0.78
CSc1nc(NCCOCCO)c2sc3nc(-c4ccco4)c4c(c3c2n1)CCC4 | 6.36
C=CCN=c1scc(-c2ccco2)n1/N=C/c1ccc(O)c(O)c1O | 7.15
CN(CC(=O)Nc1cccc(F)c1)C(=O)c1cccc(-n2cccc2)c1 | -2.98
O=C(/C=C/c1ccco1)NC(=S)Nc1ccccc1N1CCOCC1 | 4.93
CNC(=O)[C@@H]1C[C@H]1[C@@H](NC(=O)OCc1ccccc1)c1ccccc1 | 2.14
CCOC(=O)/C=C1\SCC(=O)N1CC(=O)NC(C)c1ccc(F)cc1 (configuration not stated) | 0.82
Cc1occc1-c1nnc(SCC(=O)N2CCN(c3ccccc3)CC2)n1C | 11.3
COC(=O)Cn1c(CCC(=O)O)ccc1-c1ccccc1 | 1.29
CC(C)CC(=O)Nc1nnc(-c2ccco2)s1 | 0.89
COc1cc(C(=O)NCC(c2ccco2)N2CCCC2)ccc1OCc1c(C)noc1C (configuration not stated) | 4.39
CCOc1ccc(-c2nnn(CC(=O)c3ccc4c(c3)OCCO4)n2)cc1OCC | -2.88
Cc1cc(C(=O)CSc2nnc(-c3ccccc3)n2Cc2ccc3c(c2)OCO3)c(C)n1C | -0.57
O=C(O)C1Nc2c(Cl)cc(Cl)c(Cl)c2C2C=CCC12 (configuration not stated) | 2.36
Cc1cc(C(=O)CCl)c(C)n1-c1c(C)n(C)n(-c2ccccc2)c1=O | 3.61
CCC(C)(C)n1nnnc1C(c1ccc2ncccc2c1)N1CCN(c2ccc(O)cc2)CC1 (configuration not stated) | 11.3
CCOC(=O)C1CCCN(C(=O)c2ccc(CNc3c(N4CCC(C)CC4)c(=O)c3=O)cc2)C1 (configuration not stated) | -4.81
Cc1ccc[n+](-c2[nH]c(=O)sc2/C=N/NC(=O)c2ccccc2[O-])c1 | 0.56

SMILES | inhibition [%]
COC(=O)c1ccc(COc2ccccc2/C=C(\C#N)C(=O)Nc2c(C)cc(C)cc2C)cc1 | -3.51
Cc1cc(C(=O)CSc2nnnn2C)c(C)n1CCc1ccc(Cl)cc1 | 5.37
CCc1ccccc1NC(=O)c1cccc(NC(=O)/C=C/c2ccco2)c1 | -3.66
CNc1ccccc(-c2ccc3cc4c(cc3n2)OCO4)c1=O | 6.22
C(=C\c1ccco1)/C=N/n1cnnc1 | -4.46
Cc1cc(C)nc(N2CCC(C(=O)O)CC2)n1 | 0.27
O=C(OC1CCCCC1)c1ccc2c(c1)C1C=CCC1C(C(=O)O)N2 (configuration not stated) | 15.7
COc1cccc(C2C(C#N)=C(N)OC3=C2C(=O)CC(c2ccco2)C3)c1OCc1ccc(F)cc1 (configuration not stated) | 1.37
CC1(C)CCCN(C(=O)c2coc(=O)c(Br)c2)C1 | 1.09
CN(C)c1ccc(NC(=O)CSc2nc3ccccc3c(=O)n2C2CCCCC2)cc1 | 2.21
O=C(CSc1nnnn1-c1ccccc1)Nc1ncc2c(n1)CC(c1ccco1)CC2=O (configuration not stated) | 0.22
CCc1ccc(CC)c(S(=O)(=O)Nc2ccc(C(=O)O)c(O)c2)c1 | 4.62
CC(=O)c1cccc(NC(=O)CN2C(=O)NC3(CCCCCCC3)C2=O)c1 | 5.93
CC1=C(C#N)C(=O)N(C)C(C)(C)C1 | 3.56
CN1CCc2nc3ccc(Cl)cc3c(-c3ccccc3Cl)c2C1 | 15.3
CC(=O)Nc1ccc(NC(=O)C(C)OC(=O)CC23CC4CC(CC(Br)(C4)C2)C3)cc1 (configuration not stated) | 2.41
O=C(Nc1ccc(F)cc1)C(c1ccccc1)N1CCN(S(=O)(=O)c2ccc3ccccc3c2)CC1 (configuration not stated) | -1.89
COC(=O)C1=C(C)NC(=O)/C1=C\c1cc(C)n(-c2ccccc2C)c1C | 0.71
N#CC1=C(N)OC2=C(CCC/C2=C/c2ccoc2)C1c1ccoc1 (configuration not stated) | 1.5
O=C(NC1CCC(C(=O)O)CC1)OCc1ccccc1 (configuration not stated) | 1.11
CCc1cc(=O)n2[nH]c(C)c(-c3ccccc3OC)c2n1 | -1.39
c1cn2cc(CSC3CCCCC3)nc2s1 | 2.38

SMILES | inhibition [%]
O=c1oc(/C=C/c2ccco2)nc2sc3c(c12)CCC3 | 1.89
CC1(C)OC(=O)C(=C2CCCN2)C(=O)O1 | 2.43
S=c1[nH]nc(COc2ccc3c(c2)OCO3)n1-c1ccccc1 | 4.81
C=C(C)C(=O)Nc1cccc(C2=NOC3(C2)C[C@@H](C(N)=O)N(C(=O)CC(c2ccccc2)c2ccccc2)C3)c1 (some centres not stated) | -2.21
Cc1ccc(CCC(=O)Nc2ccc(S(N)(=O)=O)cc2)o1 | 2.11
O=C(N/N=C/c1cn(Cc2cccc(F)c2)c2ccccc12)c1cc(O)cc(O)c1 | 6.55
COC(=O)CCCC(=O)Nc1c(F)c(F)c(F)c(F)c1F | -2.58
CC(C)n1c(=NC(=O)c2ccco2)c(C#N)cc2c(=O)n3ccccc3cc21 | 7.91
CCOc1ccc(Nc2nc3ccccc3n3nnnc23)cc1 | -1.63
Cc1oc(-c2ccc(Cl)cc2)cc1-c1nn2c(-c3ccoc3C)nnc2s1 | 11.2
COc1ccc(-n2c(C)cc(C(=O)CSc3nn4c(=O)c(C(C)(C)C)nnc4s3)c2C)cc1 | -3.69
O=[N+]([O-])c1c(NCCCO)cc(SCc2ccco2)c2nonc12 | 27.4
CCc1c(C)sc(NC(=O)c2cc(-c3ccco3)on2)c1C#N | 1.8
O=C(Nc1ccccc1N1CCCC1)c1ccc(Br)o1 | 5.44
N#C/C(=C\c1ccc([N+](=O)[O-])o1)C(=O)Nc1ccc(F)cc1 | -4.89
Cc1cc(C(=O)O)ccc1-n1c(C)ccc1C | 4.73
O=P(O)(CN1CCCCCC1)CN1CCCCCC1 | 2.91
CCC(c1nnnn1Cc1ccco1)N(Cc1ccccc1OC)Cc1cc2cc(C)ccc2[nH]c1=O (configuration not stated) | -4.56
CN1CCC(N(C)C(=O)COc2ccccc2-c2ccccc2)CC1 | 5.49
O=[N+]([O-])c1cc(CN2CCOCC2)c2cccnc2c1O | 17.9
COc1ccc2[nH]c3c4c(ccc3c2c1)C(=O)C=CC4=O | 5.16
Cc1cc2ccccc2n1CCNC(=O)C1CCCCC1 | 22.4

SMILES | inhibition [%]
CCOC(=O)C1CCN(C(=O)COc2ccc(S(=O)(=O)NC(C)C)cc2)CC1 | -2.82
CCCCC(=O)NC(=S)Nc1cc(C(=O)O)ccc1Cl | 2.22
O=C(Nc1ccn(-c2ccccc2)n1)c1ccccc1Br | -3.02
COc1cccc(C(C#N)N2CCCCC2)c1O (configuration not stated) | 0.26
O=C(Nc1ccccc1)C1=C(O)CC(c2ccco2)CC1=Nc1ccccc1 (configuration not stated) | -0.44
COC(C(=O)C(O)C(C)O)C1Cc2cc3cc(OC4CC(OC5CC(O)C(O)C(C)O5)C(O)C(C)O4)c(C)c(O)c3c(O)c2C(=O)C1OC1CC(OC2CC(OC3CC(O)C(OC)C(C)O3)C(O)C(C)O2)C(O)C(C)O1 (configuration not stated) | -1.16
O=C(O)CCCCC1CCSS1 (configuration not stated) | -2.13
O=C1CC(Nc2ccc(N3CCOCC3)cc2)C(=O)N1c1ccccc1F (configuration not stated) | 4.96
CN(C)C(=O)c1nc2ccc(Cl)cn2c1CN1CCCC(OCc2ccccc2)C1 (configuration not stated) | 5.59
COCCNc1nnc(SC(C)C(=O)Nc2ccc(-c3nc4ccc(C)cc4s3)cc2)s1 (configuration not stated) | -10.4
CC(/C=N/n1c(-c2ccncc2)n[nH]c1=S)=C\c1ccco1 | 7.56
CCOc1cccc(CNCCNC(=O)c2nonc2N)c1 | -2.13
COC(=O)C(C)Sc1nnc(Cc2cc(=O)[nH]c(=O)[nH]2)n1-c1cc(C)ccc1C (configuration not stated) | 0.66
COc1cccc(-n2c(Cc3cc(=O)[nH]c(=O)[nH]3)nnc2SCC(=O)NC2CCCC2)c1 | -1.98
O=C(O)/C(=C/c1ccco1)NC(=O)c1ccccc1 | 2.44
C=CCn1c(O)c(C(CC)=NCCN2CCOCC2)c(=O)[nH]c1=O | 1.31
Cc1cc(C(=O)CSc2nnc(-c3ccco3)o2)c(C)n1Cc1ccco1 | 0.59
CCOC(=O)Cc1cc(=O)n2[nH]c(C)cc2n1 | -1.93
CCOc1cc(CNc2ccc(O)cc2)ccc1OCc1ccc(Cl)cc1Cl | -7.67
C=CCn1c(COc2ccc(F)cc2)nnc1SCC(=O)NC(=O)NCc1ccco1 | 0.17
CNC(=O)c1ccccc1NC(=O)c1ccc(C)c(S(=O)(=O)N2CCCCC2)c1 | 3.71
Cc1cc(C(=O)CSc2nc3ccccc3c(=O)[nH]2)c(C)n1C | 2.05

SMILES | inhibition [%]
O=C(C1CCCN1S(=O)(=O)c1cccc2cccnc12)N1CCN(c2ccccc2)CC1 (configuration not stated) | 18
C=CCOC(=O)C1=C(C)NC(SCC(=O)Nc2ccccc2)=C(C#N)C1c1ccco1 (configuration not stated) | -0.21
Cc1cc(NC(=O)CCNS(=O)(=O)c2cc(Br)cnc2N)ccc1Br | 5.53
CC/C(=C\C(=O)c1ccncc1)Nc1ccc(O)cc1 | 20.5
O=C(CCN1C(=O)/C(=C/c2cccs2)SC1=S)NC1=NCCS1 | 3.86
Cn1cccc1C(=O)NC(=O)COC(=O)CC12CC3CC(CC(Br)(C3)C1)C2 | 4.29
CCOc1ccc(NCC2CCOC(C)(C)C2)cc1 (configuration not stated) | 9.47
CCOC1(OCC)N=C(N)C2(C#N)C(c3cccc(OC)c3OC)C12C#N (configuration not stated) | 5.56
COCCNC(=O)c1ccc(CS(=O)(=O)c2c(Cl)cccc2Cl)o1 | 4.28
COc1cccc(CNC(=O)CCNS(=O)(=O)c2cccs2)c1 | 2.89
O=C(c1cc(-c2ccco2)on1)N1CCN(c2ccccc2)CC1 | -4.83
FC(F)(F)c1cc(-c2ccco2)nc(NCc2cccnc2)n1 | -1.65
Cc1ccc(NC(=O)CN(C)C(=O)c2cccc(-n3cccc3)c2)cc1 | 1.89
COc1ccc(-n2c(Cc3cccn3C)nnc2SCC(N)=O)cc1 | 7.71
COc1ccc2[nH]c(=O)c(CN(Cc3ccco3)C(c3nnnn3Cc3ccccc3)C(C)C)cc2c1 (configuration not stated) | 8.05
Cc1cccc(C)c1NC(=O)CSc1nnc(-c2ccco2)c(-c2ccco2)n1 | 4.93
CCNc1ccc(Br)cc(C(=O)/C=C/c2ccc3c(c2)OCO3)c1=O | -2.1
Oc1ccc2ccccc2c1C1Nc2cccc3cccc(c23)N1 | 1.78
Clc1ccc(OCc2nn3c(-c4ccco4)nnc3s2)c(Cl)c1 | -1.9
